From PubChem BioAssay (NCI)
Compounds without any hit were thinned out: in the full panel of roughly 83,000, 20% have a hit.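 In brief: 96-well plates, 48 h treatment, single concentration, percent growth endpoint.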 Values without a mark were called inactive. Active and inactive are the calls of the source. Rule for the calls: active = growth percent below 10; inactive = the rest.

Tests used:
Test in all cases: NCI-60 one-dose screen, 48 h (100 = growth as untreated, 0 = no growth, -100 = all killed)
Conditions in all cases: 10 µM unless noted
NCI-H23 lung = test system: NCI-H23 lung
NCI-H226 lung = test system: NCI-H226 lung
NCI-H322M lung = test system: NCI-H322M lung
HOP-62 NSCLC = test system: HOP-62 NSCLC
NCI-H460 lung = test system: NCI-H460 lung
HOP-92 NSCLC = test system: HOP-92 NSCLC
NCI-H522 lung = test system: NCI-H522 lung
A549/ATCC NSCLC = test system: A549/ATCC NSCLC
786-0 renal = test system: 786-0 renal
COLO 205 colon = test system: COLO 205 colon

Compound	growth (NCI-H23 lung) [%]	growth (NCI-H226 lung) [%]	growth (NCI-H322M lung) [%]	growth (HOP-62 NSCLC)	growth (NCI-H460 lung)	growth (HOP-92 NSCLC)	growth (NCI-H522 lung)	growth (A549/ATCC NSCLC)	growth (786-0 renal)	growth (COLO 205 colon)
CN(C)C(=O)Nc1nc2cc(Cl)c(Cl)cc2[nH]1	11.4	30.4	39.9	-38.6% (active)	2.78% (active)	75.3%	-58.1% (active)	3.32% (active)	-66.2% (active)	-12.9% (active)
CCc1cccc(-c2ccccc2)c1	107	109	107	101%	108%	92.9%	106%	104%	98.8%	105%
CCOC(=O)c1[nH]c(-c2ccc(Cl)cc2)cc1-c1cccnc1	35.1	68.4	59.4	10.5%	7.36% (active)	17%	-1.79% (active)	30.7%	24.5%	-15.5% (active)
C=CCn1c(SCC(=O)Nc2ccc(/C(C)=N\O)cc2)nnc1-c1cc(-c2ccc(OC)cc2)nc2ccccc12	33.7	41.2	31.9	38.5%	27.8%	45.9%	18.7%	20.1%	32.8%	19.2%
Cc1cc2nc(-c3c(N)ncc(C#N)c3-c3ccc(Cl)cc3)[nH]c2cc1C	50	91.7	81.1	83.5%	43.2%	10.6%	41.2%	36.4%	75.1%	67.4%
CN1CCN(Cn2nc(-c3cc(F)c(Cl)cc3Cl)n(/N=C/c3ccc(N(C)C)cc3)c2=S)CC1	98	101	83.1	56%	115%	84.5%	69%	106%	93.3%	103%
CC(CN(C)C)CN1c2ccccc2CCc2ccccc21 (stereo not given)	83.3	100	77.1	96.4%	103%	38.9%	80.2%	94.4%	64.3%	46.1%
COc1ccc2c(c1)C(=O)/C(=C/c1cccc(OCC(=O)c3ccccc3)c1)O2	41.4	80.9	108	103%	93.1%	-58.8% (active)	-67.7% (active)	105%	104%	-12.5% (active)
COc1ccc(OC)c(NCC(=O)n2nc(/C=C\c3ccc(O)c(OC)c3)cc2/C=C\c2ccc(O)c(OC)c2)c1	19.1	29	29.5	11.8%	8.27% (active)	34.5%	-19.3% (active)	21.4%	-7.3% (active)	-46.8% (active)
C[C@]12CC[C@@H]3c4ccc(O)c(N)c4CC[C@H]3[C@@H]1CC[C@@H]2O	101	112	114	143%	102%	140%	82.6%	99.9%	118%	123%
COc1ccc(OCC(O)CN2CCN(c3ccc(Cl)cc3)CC2)cc1 (stereo not given)	228	86.3	89.6	103%	93.4%	97.9%	74.3%	93.2%	151%	95.7%
Cc1ccc2oc(=O)cc(C3C(C#N)=C(N)Oc4c3ccc3ccccc43)c2c1 (stereo not given)	89.8	87.1	89.2	63.7%	84.1%	87.3%	48.6%	71.1%	81.3%	70.3%
O=C(c1cc(-c2ccc(Cl)cc2)nc2ccccc12)N1N=C(c2ccccc2)CC1c1cc(-c2ccccc2)nn1-c1ccccc1 (stereo not given)	72.5	84.1	59.8	74%	48.6%	85%	80.8%	80%	90%	84.9%
COc1cc2ncn3c(=O)c4c5c(sc4nc3c2cc1OC)CCCCC5	89.3	74.5	90.9	91%	99.5%	81.9%	99.9%	104%	106%	98%
COc1cc(NC(=O)c2cc(OC)c3ccn(C)c3c2)cc2c1C[C@]1(C)CC[C@@H](O)C(C)(C)[C@H]1O2	79.9	106	90.4	46.1%	49.2%	44.6%	76.1%	63.6%	-1.08% (active)	51.7%
CCN(CC)C(=O)C1CCN(C(=O)c2ccccc2)CC1	95.1	94.1	99.4	93.3%	104%	98.8%	90.8%	104%	97.3%	106%
O[C@@H]1CCO[C@H](c2ccc3ccccc3c2)C1	95.3	96.8	104	99.5%	107%	93.1%	87.9%	96.7%	98.7%	106%
Cc1ccc2c(C3C(C#N)=C(N)Oc4cc5ccccc5cc43)cc(=O)oc2c1 (stereo not given)	41	87.8	42.7	30.1%	12.5%	75.7%	7.76% (active)	25.1%	26.2%	2.72% (active)
O=S(=O)(CCN1CCOCC1)Nc1cncc(-c2ccc3ncnc(Nc4ccc(F)c(Cl)c4)c3c2)c1	74.8	84.8	33.8	40%	98.6%	13%	54.8%	77.2%	58.9%	64.9%
S=C=NP1(N=C=S)=NP(N=C=S)(N=C=S)=NP(N=C=S)(N=C=S)=NP(N=C=S)(N=C=S)=N1 (stereo not given)	97.7	94	80.9	85.4%	111%	93.2%	72.2%	79.2%	89.4%	118%
CCCCNC(=O)Oc1ccc(/C(=C(/CC)Cc2ccccc2)c2ccc(OCCCN(C)C)cc2)cc1	91.7	92.9	83.1	96.1%	63.7%	43.8%	88.1%	69.5%	71.2%	20.5%
COC(=O)c1ccc(NC(N)=NCC(C)(C)COc2ccc(C(F)(F)F)cc2)nc1	33.6	50.7	65.9	76.6%	38.8%	47.1%	37.2%	56.1%	70.9%	-76.7% (active)
O=C(N/N=C1\SCC(=O)N1c1ccccc1)c1cc(-c2cc3ccccc3o2)nn1-c1ccccc1	44.8	118	102	101%	121%	50.9%	106%	110%	102%	132%
Cc1cc(-c2ccccc2)nc2ccccc12	90.4	90.2	103	79.8%	103%	95.7%	90.5%	90.2%	109%	96.5%
Cc1nccc2c3ccc(OCc4cn(Cc5ccc(Br)cc5)nn4)cc3n(CCCc3ccccc3)c12	82.5	88.9	85.9	62%	89.5%	77.9%	59.4%	82.6%	67%	92.4%
Nc1nc(Cl)c2c(C(F)(F)F)cn(CC3CCNCC3)c2n1	47.5	111	100	103%	103%	57.9%	5.07% (active)	94.2%	95.5%	94%
CSc1nc(N)nc2c1ncn2C	95.8	102	104	84.6%	104%	64.5%	78%	84.5%	90%	94.5%
